Inconclusive results are not listed. Unmarked numbers belong to inactive results. The call rests on the fitted dose curve.
assay: cAMP Responsive Elements (CRE) small molecule agonists, cell-based qHTS assay (AID 1963590); details: CRE-bla HEK293T, beta-lactamase FRET ratio, 3 h; series mostly up to 92.4 µM; activation: at the top concentration
Source text: U.S. Tox21 Program National Center for Advancing Translational Sciences [NCATS] Division of Preclinical Innovation [DPI] U.S. Environmental Protection Agency [EPA] National Institutes of Environmental Health Sciences [NIEHS] National Toxicology Program [NTP] U.S. Food and Drug Administration [FDA] Tox21 Assay Overview: CREB (cyclic-AMP Responsive Element Binding Protein) is a cellular transcription factor. It binds to certain DNA sequences called cAMP Responsive Elements (CRE) and regulates the transcription of the genes. […] This cell line can be used to find agonists/antagonists of the cyclic AMP signaling pathway. The activation of the report gene under culture conditions can be detected by fluorescence intensity. This cell line has been used to screen the Tox21 10K compound library to identify agonists that induce oxidative stress.
Tox21 Assay Protocol Summary: CRE-bla Hek 293T cells were suspended in assay medium (DMEM containing 10% dialyzed FBS, 0.1 mM NEAA, 1 mM sodium pyruvate and 25 mM HEPES) and dispensed at 2,000 cells/5 uL /well into 1536-well black wall/clear bottom plates using a Multidrop Combi (ThermoFisher Scientific, Waltham, MA) dispenser. After the assay plates were incubated at 37 C/5% CO2 for 18 hrs, 23 nL of compounds dissolved in DMSO, positive controls or DMSO only was transferred to the assay plate by a pintool workstation (Kalypsys, San Diego, CA). After the plates were incubated at 37 C/5% CO2 for 3 hrs, 1 uL of LiveBLAzer B/G FRET substrate (Invitrogen, Carlsbad, CA) was added to each well using Bioraptr Flying Reagent Dispenser (FRD, Aurora Discovery, San Diego, CA). The plates were incubated at room temperature for 2 h.
On the % scale 0 is the no-effect control and ±100 the full control effect.

In order of rising “activation” value:
1. CC1=CC[C@H](C(C)C)C=C1  -2.53%
2. CCCCCCCCC=O  -2.07%
3. CCCCCCCCCCCCCCCC(=O)OC[C@H](O)[C@H]1OC(=O)C(O)=C1O  -1.61%
4. Oc1cc2ccccc2cc1O  -1.53%
5. CC(=O)Nc1ccc(N)cc1  -0.757%
6. Nc1cc(C(=O)O)c(O)c(S(=O)(=O)O)c1  -0.66%
7. CCCCCCC(=O)OCC  -0.309%
8. CCCCC(CC)COC(=O)COc1ccc(Cl)cc1C (stereo not given)  -0.171%
9. CN(C)Cc1ccccc1  -0.0009%
10. Cc1ccc(O)cn1  0%
11. C=CC(=O)OCC1CCCO1 (stereo not given)  0.0025%
12. C/C=C(\C)C(=O)OCCC(C)CCC=C(C)C (stereo not given)  0.0346%
13. C=COCC(C)C  0.102%
14. CC/C=C\CCOC(=O)c1ccccc1  0.145%
15. Oc1ccc(Nc2ccccc2)cc1  0.244%
16. OCCNCc1ccccc1  0.37%
17. COC(C)(OC)OC  0.446%
18. CCOC(=O)CCc1ccccc1  0.765%
19. O=S(=O)(Cl)c1c(Cl)cccc1Cl  0.777%
20. CC(C)c1cc(C(C)C)cc(C(C)C)c1  1.07%
21. C=CC(OCC)OCC  1.63%
22. Cc1c(C)c([N+](=O)[O-])c(C(C)(C)C)c([N+](=O)[O-])c1C  2.28%
23. C[C@@H]1C[C@H]2[C@@H]3CCC4=CC(=O)C=C[C@]4(C)[C@@]3(F)[C@@H](O)C[C@]2(C)[C@@]1(O)C(=O)COP(=O)(O)O  2.74%

In order of falling “activation” value:
1. NNc1nnc(NN)c2ccccc12  3.89% [at 42.5 µM]
2. N#C/C(=C1\SCC(c2ccccc2Cl)S1)n1ccnc1 (stereo not given)  2.6% [at 42.5 µM]
3. CN(Cc1cc(Br)cc(Br)c1N)C1CCCCC1  1.93% [at 42.5 µM]
4. CCOC(=O)Cn1cccc1-c1nc(-c2ccc(OC)cc2)c(-c2ccc(OC)cc2)s1  0.64% [at 42.5 µM]
5. NCCS  0.5% [at 42.5 µM]
6. O=c1[nH]cnc2nc[nH]c12  0.225% [at 42.5 µM]
7. Nc1ccc(C(=O)O)c(O)c1  0.148% [at 42.5 µM]
8. CN(C)CCN1C(=O)c2ccccc2N(C)c2ccccc21  -0.04% [at 42.5 µM]
9. NC(=O)C1(N2CCCCC2)CCN(CCCC(=O)c2ccc(F)cc2)CC1  -0.069% [at 42.5 µM]
10. CCC(=O)Nc1ccc(O)cc1  -0.114% [at 42.5 µM]
11. Cc1cccc(C)c1NC(=O)c1ccc(N)cc1  -0.253% [at 42.5 µM]
12. CC(CC(C)(C)C)CC(C)(C)CC(C)(C)C (stereo not given)  -0.493% [at 42.5 µM]
13. CCOC(=O)c1cccnc1  -0.611% [at 42.5 µM]
14. Cc1ccc2c(Cl)cc(Cl)c(O)c2n1  -0.616% [at 42.5 µM]
15. CC(C)NCC(O)COc1ccc(COCCOC(C)C)cc1 (stereo not given)  -1.17% [at 42.5 µM]
16. COC(=O)[C@@H]1[C@H]2C[C@H]3c4[nH]c5ccccc5c4CCN3C[C@@H]2CC[C@@H]1O  -2% [at 42.5 µM]
17. CCN(CCCCOC(=O)c1ccc(OC)c(OC)c1)C(C)Cc1ccc(OC)cc1 (stereo not given)  -2.95% [at 42.5 µM]

— PubChem BioAssay (Tox21)
